# Potency and affinity values are given separately. Inconclusive results are not listed. Calls of active or inactive are those of the source.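 The calls were made as follows: active = samples whose fitted half-maximal inhibition concentration is no more than ten times the top valid dose tested; inconclusive = flat response between -70 and -30, or invalid curve fit; inactive = flat within 30 of zero, potency above limit, or signal rising.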
# Target: Trypsin (Sus scrofa) (UniProt P00761)
# Experiment: trypsin protease activity blockade – biochemical, quenched peptide fluorescence, cherry-pick, selectivity assay for Rce1 protease inhibitor project, dose response (AID 488789);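 also: more negative means stronger trypsin inhibition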
# Settings: porcine trypsin, quenched peptide cleavage fluorescence; series mostly up to 10 µM; activity change, negative = inhibition: at the top concentration
# Sequence of Trypsin (Sus scrofa) (P00761 whole entry, looked up): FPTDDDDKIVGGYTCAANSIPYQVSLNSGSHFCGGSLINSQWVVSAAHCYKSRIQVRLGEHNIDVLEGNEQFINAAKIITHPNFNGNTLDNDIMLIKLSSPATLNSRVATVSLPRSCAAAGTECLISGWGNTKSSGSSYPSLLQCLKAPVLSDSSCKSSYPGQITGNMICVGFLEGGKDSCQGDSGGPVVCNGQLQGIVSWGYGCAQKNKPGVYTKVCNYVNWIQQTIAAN
row,Compound,"activity change, negative = inhibition"
1,Nc1nonc1-n1nnc(C(=O)N/N=C/c2cccc(Cl)c2)c1CSc1ccc(Cl)cc1,7.37% (inactive)
2,CCOC(=O)C1CCCN(S(=O)(=O)c2cc3[nH]c(=O)c(=O)[nH]c3cc2C)C1 (configuration not stated),10.7% (inactive)
3,Cc1ccc(C(=O)N/C(=C/c2ccco2)C(=O)Nc2cccc(C(=O)O)c2)cc1,5.53% (inactive)
4,COC(C/C=C/C(=O)[C@H](C)OCc1ccccc1)OC,6.3% (inactive)
5,COc1ccc(C2c3c(ncn(CCCO)c3=N)Oc3ccc4ccccc4c32)cc1 (configuration not stated),0.00832% (inactive)
6,COc1ccc(C2Nc3ccccc3C(=O)N2Cc2ccccc2)cc1COc1ccccn1 (configuration not stated),-12.8% (inactive)
7,COc1ccc2cc(C(=O)C3CCCN(C(=O)c4cc(=O)n(C)c(=O)n4C)C3)ccc2c1 (configuration not stated),-7.43% (inactive)
8,COc1ccccc1C1=NN(C2=NN=C(N)Cc3ncnn32)C(O)(C(F)(F)F)C1 (configuration not stated),-8.08% (inactive)
9,C[C@@]12CCC=C[C@H]1[C@H](c1ccc(/C=C/c3ccccc3)cc1F)N(Cc1ccccc1)C2=O,-6.03% (inactive)
10,CC(C)c1ccc(NC(=O)COc2nncc3ccccc23)cc1,3.74% (inactive)
11,Cc1cccc(NS(=O)(=O)c2ccc(C)c(C(=O)OCC(=O)Nc3cc(C)on3)c2)c1,1.4% (inactive)
12,CC(=O)Nc1ccc(Cl)cc1C1COC(=O)C1=N (configuration not stated),13.5% (inactive)
13,CCOc1ccc(N(CC(=O)NC2CC3CCC2C3)S(=O)(=O)c2ccccc2)cc1 (configuration not stated),-1.05% (inactive)
14,CC(CCc1ccccc1)NCC(O)c1ccc(O)c(C(N)=O)c1 (configuration not stated),-6.32% (inactive)
15,Cc1cc(N2CCOCC2)n2cc(-c3ccccc3)nc2n1,-0.296% (inactive)
16,O=C(O)c1ccc2cccc(Cl)c2c1O,9.83% (inactive)
17,O=C(Nc1ccc2c(c1)CCC2)c1ccccc1Br,5.5% (inactive)
18,CS(=O)(=O)Nc1ccccc1C(=O)NCc1ccccc1Cl,10.6% (inactive)
19,CC(C)NCC(O)COCCOc1ccc(Br)cc1 (configuration not stated),11.8% (inactive)

row,Compound,"activity change, negative = inhibition"
1,COC(C[C@H](O)C[C@H](O)[C@@H](C)OCc1ccccc1)OC,4.45% (inactive)
2,COC(=O)c1ccccc1NC(=O)NCc1cccnc1,-11.2% (inactive)
3,COc1ccc(C(=O)/C=C/c2ccc(OC)cc2OC)c(O)c1,7.28% (inactive)
4,CCSCCOC(=O)C1=C(C)NC(=O)NC1c1ccccc1 (configuration not stated),11.1% (inactive)
5,CCOc1ccccc1CNC(=O)c1cc2occc2n1C,-0.747% (inactive)
6,CCOc1ccc(N(Cc2ccc(OC)cc2)C(=O)c2ccco2)cc1,13.2% (inactive)
7,CCOc1ccc2[nH]c(=O)c(CN(CCN3CCOCC3)Cc3nnnn3C(C)(C)CC)cc2c1,3.69% (inactive)
8,COc1cccc(-c2nc(C#N)c(N3CCN(C(=O)c4ccco4)CC3)o2)c1,-2.13% (inactive)
9,O=C1CCCC(O)=C1N=Nc1ccc2ncsc2c1,3.04% (inactive)
10,COc1ccc(C(CNC(=O)COc2cc(C)c(Cl)c(C)c2)N2CCCCC2)cc1 (configuration not stated),3.11% (inactive)
11,Cc1cc(Cl)c2oc(C(=O)N3CCN(C(=O)c4ccco4)CC3)c(C)c2c1,11.6% (inactive)
12,CCC(=O)Nc1cc(-c2nn(CC(=O)N3CCCCC3)c(=O)c3ccccc23)ccc1N1CCOCC1,-2.62% (inactive)
13,FC(F)(F)c1cc(Oc2ccccc2)ncc1-c1nnc(-c2ccccc2Cl)o1,16% (inactive)
14,O=[N+]([O-])c1cc(S(=O)(=O)N2CCCC2)ccc1NN=C1CCCCC1,6.92% (inactive)
15,COc1ccc(S(=O)(=O)N(CC(=O)N2CCCC2)Cc2ccccc2)cc1,2.3% (inactive)
16,CS(=O)(=O)Cc1ccc(C(=O)N(CCc2ccccc2)Cc2ccccc2)cc1,10.6% (inactive)
17,CCN(CC)CCN(Cc1cc2cc3c(cc2[nH]c1=O)OCO3)C(=S)NCc1ccco1,49.4% (inactive)
18,COc1ccc(CN2CCN(C(c3ccc(F)cc3)c3ccc(F)cc3)CC2)c(OC)c1OC,5.69% (inactive)

# — PubChem BioAssay AID488789 (Broad Institute, 2010)
